Measurements: PubChem BioAssay (NCI)
This is part of a sample that, as a whole, favours compounds with a hit. Of some 83,000 tested, about 20% had one in any assay.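 Plates (96-well) were seeded with cells, treated with compound at one concentration, and incubated for 48 hours before percent growth was determined.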 Activity calls are given as the source filed them. The calls were made as follows: active = growth percent below 10; inactive = the rest.

Key:
Assay in all cases: NCI-60 one-dose screen, 48 h (100 = growth as untreated, 0 = no growth, -100 = all killed)
Details in all cases: 10 µM
[1] = system: HT29 colon
[2] = system: SNB-75 CNS
[3] = system: SNB-19 CNS
[4] = system: U251 CNS
[5] = system: PC-3 prostate
[6] = system: SK-MEL-5 melanoma
[7] = system: UACC-62 melanoma
[8] = system: LOX IMVI melanoma
[9] = system: SK-MEL-28 melanoma
[10] = system: SK-MEL-2 melanoma

Measured: growth

O=C1C(c2ccccc2)C2C=CC(C2)N1O (stereo not given)
inactive: [1] 97.9% | [2] 107% | [3] 106% | [4] 109% | [5] 98.2% | [6] 106% | [7] 101% | [8] 99.6% | [9] 118% | [10] 103%

COc1ccc2c(c1)-c1c(c3cc(OC)ccc3n(CCN(C)C)c1=O)C2=O
active: [1] -63.4% | [2] -3.22% | [8] -67.9%
inactive: [3] 32.4% | [4] 20.3% | [5] 21.5% | [6] 11.7% | [7] 36.9% | [9] 41.3% | [10] 14.4%

COc1ccc(-c2cc(/C=C3\C(=O)Nc4ccc(OC)cc43)[nH]n2)cc1
inactive: [3] 62.1% | [4] 37.8% | [5] 15.8% | [6] 31% | [7] 39.4% | [8] 40.3% | [9] 57% | [10] 23.4%
active: [1] 3.87% | [2] -18.7%

COc1cccc(NC(=O)c2sc3nc4c(cc3c2N)C(O)CCC4)c1 (stereo not given)
inactive: [2] 44.6% | [3] 49.5% | [4] 10.6% | [5] 25.4% | [6] 25.1% | [7] 48.9% | [8] 25.8% | [9] 56% | [10] 49.5%
active: [1] 4.69%

FC(F)(F)c1ccc2nc(-c3nc(-c4ccccc4)n4ccccc34)[nH]c2c1
inactive: [1] 14.7% | [2] 66.9% | [3] 116% | [4] 59.5% | [5] 39.6% | [6] 84.1% | [7] 103% | [8] 20.6% | [9] 98.4% | [10] 81.6%

CCCCOC(=O)Oc1ccc(C(=O)Oc2ccc(OCC)cc2)cc1
inactive: [1] 108% | [2] 111% | [3] 102% | [4] 88.9% | [5] 93.2% | [6] 102% | [7] 104% | [8] 96.3% | [9] 109% | [10] 112%

COc1cc(NC(=O)c2sc3nc4c(cc3c2N)C(O)CCC4)cc(OC)c1 (stereo not given)
inactive: [1] 67% | [2] 82.1% | [3] 93.6% | [4] 78.6% | [5] 99.5% | [6] 88.4% | [7] 73% | [8] 93.3% | [9] 85.1% | [10] 61.6%

CC(=O)c1cc(Cl)ccc1O
inactive: [1] 106% | [2] 95.4% | [3] 113% | [4] 107% | [5] 91.1% | [6] 103% | [7] 108% | [8] 102% | [9] 109% | [10] 110%

S=c1[nH]ccn1-c1c(Cl)cccc1Cl
inactive: [1] 105% | [2] 102% | [3] 90.9% | [4] 104% | [5] 106% | [6] 106% | [7] 97.3% | [8] 99% | [9] 101% | [10] 140%

COc1ccc(/C=C2/CN(C(=O)c3ccc(C)cc3)C/C(=C\c3ccc(OC)cc3)C2=O)cc1
inactive: [1] 32.9% | [2] 82.7% | [3] 98.5% | [4] 89.4% | [5] 68.6% | [6] 89.1% | [7] 86.4% | [8] 42.1% | [9] 116% | [10] 95.1%

Cn1c([N+](=O)[O-])cnc1/C=C1\Oc2cc(Cl)ccc2C1=O
inactive: [2] 65.6% | [3] 15.6%
active: [1] -25.4% | [4] -9% | [5] -12.5% | [6] -77.4% | [7] 7.22% | [8] -60.3% | [9] -9.7% | [10] -55.2%

NC(=O)c1ccc(-c2cccc3c(=O)nc(N4CCOCC4)oc23)cc1
inactive: [1] 101% | [2] 74.5% | [3] 99.1% | [4] 97.7% | [5] 89.9% | [6] 97.8% | [7] 92.3% | [8] 91.1% | [9] 103% | [10] 102%

CCN1CCC(CCOC)(CN2c3ccccc3Sc3ccc(Cl)cc32)C1 (stereo not given)
inactive: [2] 47.8% | [3] 70.8% | [4] 40.5% | [5] 35.7% | [9] 58.2% | [10] 88.5%
active: [1] 7.66% | [6] -49.1% | [7] -46.7% | [8] -5.49%

COc1ccc2c(c1)sc1nc(-c3ccccc3)c(-c3ccsc3)n12
active: [1] -5.75% | [2] 6.18% | [6] 9.67% | [10] 5.47%
inactive: [3] 40.8% | [4] 26.9% | [5] 16.6% | [7] 36.3% | [8] 40.3% | [9] 60.7%

O=C(Nc1ccc(Cl)c(Cl)c1)Nc1c(Oc2ccc(Cl)c(Cl)c2)ccc(Cl)c1S(=O)(=O)O
active: [1] 4.55% | [2] -11.6% | [6] 7.15% | [10] -1.82%
inactive: [3] 48.3% | [4] 22.1% | [5] 19.6% | [7] 31.6% | [8] 33.8% | [9] 54.8%

CSC1=NCCCC1
inactive: [1] 120% | [2] 99.9% | [3] 110% | [4] 103% | [5] 100% | [6] 106% | [7] 113% | [8] 98.4% | [9] 109% | [10] 105%

Oc1[nH]c2ccc(Cl)cc2c1/C=c1/ccc2c(c1)N=C(c1cccs1)N=2
inactive: [1] 43.8% | [3] 62% | [4] 61.3% | [5] 62.5% | [6] 52.8% | [7] 53.6% | [8] 42.5% | [9] 71.1% | [10] 73.5%
active: [2] 6.31%

COc1ccc(-c2nc3sc(-c4ccc(OC)cc4)c(-c4ccc(OC)cc4)n3c2/C=C/c2ccc(C(C)C)cc2)cc1
inactive: [1] 92.5% | [2] 55.9% | [3] 103% | [4] 102% | [5] 79.4% | [6] 99.9% | [7] 86.9% | [8] 98.6% | [9] 100% | [10] 84.3%

COc1cc(-c2cc(/C=C3\C(=O)Nc4cc(Cl)ccc43)[nH]n2)cc(OC)c1OC
inactive: [1] 28.3% | [3] 46.7% | [4] 40.4% | [9] 19.9% | [10] 51.9%
active: [2] -5.23% | [5] 4.7% | [6] -49.5% | [7] -51.5% | [8] 6.79%

COc1cc(Cl)cc(-c2nn(-c3cccc(NC(=O)Nc4cc(C(F)(F)F)cc(C(F)(F)F)c4)c3)cc2-c2ccncc2)c1
inactive: [2] 11.3% | [3] 26.1%
active: [1] 3.93% | [4] -58% | [5] -6.27% | [6] -79.4% | [7] -21.2% | [8] -24% | [9] 6.55% | [10] -38.1%

c1ccc([I+]c2ccccc2)cc1
inactive: [1] 31.4% | [2] 63.6% | [3] 85.5% | [4] 70.9% | [5] 69.8% | [6] 55.7% | [7] 106% | [8] 43.1% | [9] 87.4% | [10] 55.3%

COc1ccc(-c2nc(-c3nc4ccc(Cl)cc4[nH]3)c3ccccn23)cc1
active: [2] -89.4% | [4] 7.5%
inactive: [1] 34.7% | [3] 20.3% | [5] 55.9% | [6] 50.7% | [7] 82.5% | [8] 30.4% | [9] 12% | [10] 41%

COc1ccc2c(c1)C(=O)c1c-2c(=O)n(CCCN(C)C)c2cc(OC)c(OC)cc12
inactive: [1] 60.6% | [2] 48.9% | [3] 59.2% | [4] 43.8% | [5] 72.2% | [6] 86.8% | [7] 77% | [8] 17.3% | [9] 111% | [10] 69%

COc1ccc(-c2cc(-c3cccc(NS(C)(=O)=O)c3)nc(N)c2C#N)cc1
inactive: [3] 42.1% | [4] 28.5% | [6] 13.6% | [7] 39.9% | [8] 44.8% | [9] 66% | [10] 49.8%
active: [1] 8.45% | [2] -6.31% | [5] 9.4%

CCN(CC)CCOc1nc2cc(OC)c(OC)cc2c2c1-c1ccc(OC)cc1C2=O
inactive: [1] 40.4% | [2] 56.5% | [3] 73.4% | [4] 60% | [5] 81.8% | [6] 91% | [7] 78.9% | [8] 30.4% | [9] 112% | [10] 74.2%

COc1cccc(Cn2c(-c3nonc3N)nc3ccccc32)c1
inactive: [3] 53.3% | [4] 18.4% | [5] 11% | [6] 16.8% | [7] 33.9% | [8] 40.9% | [9] 43.7%
active: [1] -5.42% | [2] -16.7% | [10] -12.2%

CCCCCCCC(C)NCCO (stereo not given)
inactive: [1] 103% | [2] 99.4% | [3] 109% | [4] 108% | [5] 105% | [6] 101% | [7] 113% | [8] 92.8% | [9] 112% | [10] 106%

COc1cc2c(cc1OCCCCCCN1CCN(CC(=O)Nc3ccc(Cl)cc3C(=O)c3ccccc3Cl)CC1)N=CC1CCCN1C2=O (stereo not given)
active: [1] -56.8% | [2] -84.5% | [3] -77.7% | [4] -100% | [5] -100% | [6] -100% | [7] -98.7% | [8] -93.9% | [9] -85.8% | [10] -69.6%
